Test results published in PubChem BioAssay (EPA / NIEHS).
The source made the active and inactive calls. How the source made its calls: active means hit-call score of the fitted dose curve at least 0.9, where 1 is the maximum; inactive means score below 0.9.

How the values were obtained:
[1] = biological target: CCAAT/enhancer-binding protein beta (Homo sapiens) (UniProt P17676); assay: ATG_C_EBP_CIS: Attagene CIS-FACTORIAL HepG2 Assay for human CCAAT/Enhancer Binding Protein (C/EBP) beta (AID 2282927); details: HepG2 Attagene cis-factorial transcription factor reporter; actives raise or lower the signal
In short: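 Chemical-treated HepG2 cells (24 h) bearing cis-regulated reporter constructs were processed for total RNA, then reverse transcription, PCR amplification, fluorescent primer extension and fragment analysis; gain- and loss-of-signal were fitted against DMSO.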

[2] = ATG_CMV_CIS: Attagene CIS-FACTORIAL HepG2 Assay for human CMV (Internal Marker) (AID 2282928); details: HepG2 CMV promoter reporter, transcription factor profiling; actives raise or lower the signal;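 further: endpoint acts as a background internal control marker rather than a target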
In short: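 24 h chemical treatment, HepG2 with transient multi-reporter transfection; RNA → oligo(dT) RT → PCR → 6-FAM extension → HpaI digest → CE fluorescence. Bidirectional fit, DMSO negative control.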

[3] = ATG_DR4_LXR_CIS: Attagene CIS-FACTORIAL HepG2 Assay for human Liver X Receptor (LXR), DR4 submotif (AID 2282929); details: HepG2 Attagene DR4 cis-reporter, mRNA transcription; AC50: actives raise or lower the signal unless noted; outcome: actives raise or lower the signal unless noted
In short: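 Measures endogenous transcription factor activity via a DR4-driven reporter transcript in human HepG2 cells. Compounds incubated 24 h; mRNA quantified by RT-PCR and capillary electrophoresis, analysed as gain or loss of signal versus DMSO.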

[4] = biological target: Aryl hydrocarbon receptor (Homo sapiens) (UniProt P35869); assay: ATG_Ahr_CIS: Attagene CIS-FACTORIAL HepG2 Assay for human Aryl Hydrocarbon Receptor (Ahr) (AID 2282930); details: HepG2 AhR cis-factorial reporter transcription; actives raise or lower the signal
In short: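 Following 24 h of chemical dosing, transfected HepG2 liver cells with cis-driven reporter units were lysed for RNA; reporter mRNA was quantified via RT-PCR and capillary electrophoresis, and responses fitted bidirectionally from DMSO.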

[5] = ATG_AP_1_CIS: Attagene CIS-FACTORIAL HepG2 Assay for human Activator Protein 1 (AP-1) (AID 2282931); details: HepG2 Attagene cis-factorial AP-1 reporter mRNA; actives raise or lower the signal
In short: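 Bidirectional concentration-response fitting against DMSO controls. Underlying signal: reporter mRNA from cis-promoter constructs in transiently transfected HepG2, measured after 24 h by RT-PCR and capillary electrophoresis.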

[6] = ATG_AP_2_CIS: Attagene CIS-FACTORIAL HepG2 Assay for human Activator Protein 2 (AP-2) (AID 2282932); details: HepG2 AP-2 cis-reporter, Attagene transcription factor profiling; AC50: actives raise or lower the signal unless noted; outcome: actives raise or lower the signal unless noted
In short: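 Cells (HepG2) transfected with promoter-driven reporter constructs, treated 24 h. Total RNA reverse-transcribed, reporter cDNA PCR-amplified, FAM-labelled by primer extension, digested, resolved by capillary electrophoresis. Activity fitted both directions versus DMSO.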

[7] = ATG_BRE_CIS: Attagene CIS-FACTORIAL HepG2 Assay for human Bone Morphogenetic Protein (BMP) Response Element (BRE) (AID 2282933); details: HepG2 BMP response element reporter, Attagene transcription factor profiling; actives raise or lower the signal
In short: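 After a 24 h chemical treatment, transiently transfected HepG2 cells were lysed for RNA; reporter transcripts were quantified by fluorescent RT-PCR and capillary electrophoresis, normalised to DMSO.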

[8] = biological target: Retinoic acid receptor alpha (Homo sapiens) (UniProt P10276); assay: ATG_DR5_RAR_CIS: Attagene CIS-FACTORIAL HepG2 Assay for human Retinoic Acid Receptor Alpha (RARE), DR5 submotif (AID 2282934); details: HepG2 Attagene cis-factorial RARE DR5 reporter, mRNA; actives raise or lower the signal
In short: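 Transfected HepG2 reporter cells are exposed to chemicals for 24 h. Then RNA is extracted and the DR5 element reporter transcript is measured by RT-PCR and capillary electrophoresis, with bidirectional curve fitting relative to DMSO.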

[9] = ATG_E_Box_CIS: Attagene CIS-FACTORIAL HepG2 Assay for human Enhancer Box (E-box) (AID 2282936); details: HepG2 E-box cis-reporter transcription, actives raise or lower the signal
In short: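 Endogenous transcription factor activity was sensed in human HepG2 liver cells through transfected cis-promoter reporter units. After 24 h of dosing, total RNA was reverse-transcribed and reporter cDNA resolved by capillary electrophoresis.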

[10] = ATG_M_61_CIS: Attagene CIS-FACTORIAL HepG2 Assay for M61 Transcription Factor (Internal Marker) (AID 2282937); details: HepG2 Attagene CIS-FACTORIAL M61 internal marker reporter; actives raise or lower the signal
In short: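 Fluorescence from labelled cDNA fragments, separated by capillary electrophoresis, quantifies reporter induction. HepG2 cells bearing transiently transfected cis-promoter MRTUs were incubated with test chemical for 24 h; DMSO defined baseline for gain/loss fitting.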

[11] = ATG_EGR_CIS: Attagene CIS-FACTORIAL HepG2 Assay for human Early Growth Response 1 (EGR1) (AID 2282938); details: HepG2 Attagene CIS-FACTORIAL EGR reporter mRNA; actives raise or lower the signal
In short: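 Cell-based multiplex transcription assay: HepG2 carrying transfected cis-element reporter units, 24 h chemical treatment. Fluorescence from capillary electrophoresis of RT-PCR products gives mRNA levels; fitting is bidirectional relative to DMSO.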

[12] = ATG_M_19_CIS: Attagene CIS-FACTORIAL HepG2 Assay for M19 Transcription Factor (Internal Marker) (AID 2282939); details: HepG2 Attagene CIS-FACTORIAL M19 internal marker reporter; actives raise or lower the signal
In short: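 In this multiplexed cell assay, transiently transfected HepG2 reporter units report endogenous transcription-factor activity; after 24 hours of treatment, labelled reporter cDNA fragments are quantified by capillary electrophoresis and fitted bidirectionally against DMSO.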

[13] = ATG_ERE_CIS: Attagene CIS-FACTORIAL HepG2 Assay for Estrogen Response Element (ERE) (AID 2282940); details: HepG2 ERE cis-reporter, Attagene RNA transcript; actives raise or lower the signal
In short: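 Measuring endogenous transcription factor output, the assay doses transfected HepG2 cells for 24 hours and quantifies reporter transcripts by fluorescent RT-PCR and capillary electrophoresis, with DMSO as baseline.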

[14] = ATG_Ets_CIS: Attagene CIS-FACTORIAL HepG2 Assay for human Erythroblast Transformation Specific (ETS) (AID 2282941); details: HepG2 ETS cis-reporter transcription; AC50: actives raise or lower the signal unless noted; outcome: actives raise or lower the signal unless noted
In short: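 Cis-regulated reporter mRNA induction in HepG2 (transient transfection), 24 h exposure, RT-PCR plus capillary electrophoresis detection; DMSO serves as negative control and baseline.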

[15] = biological target: Hepatocyte nuclear factor 3-beta (Homo sapiens) (UniProt Q9Y261); assay: ATG_FoxA2_CIS: Attagene CIS-FACTORIAL HepG2 Assay for human Forkhead box A2 (FOXA2) (AID 2282942); details: HepG2 cis-reporter transcription factor activity, 24 h; actives raise or lower the signal
In short: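 In transiently transfected human HepG2 cells, promoter-driven reporter mRNA levels after 24 h chemical exposure are determined via RT-PCR with capillary electrophoresis. DMSO serves as baseline for bidirectional fitting.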

[16] = ATG_FoxO_CIS: Attagene CIS-FACTORIAL HepG2 Assay for human Forkhead box O (FoxO) (AID 2282943); details: HepG2 Attagene cis-reporter, FoxO element, mRNA; actives raise or lower the signal
In short: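 24 h chemical exposure, HepG2 with transient cis-MRTU transfection. RNA extraction, oligo(dT) RT, reporter-specific PCR, primer-extension labelling, HpaI digestion, CE fragment analysis; bidirectional fit, DMSO baseline.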

[17] = ATG_GATA_CIS: Attagene CIS-FACTORIAL HepG2 Assay for human GATA Binding Protein (AID 2282944); details: HepG2 GATA cis-element reporter, Attagene multiplex mRNA; actives raise or lower the signal
In short: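 Measures endogenous transcription factor-driven reporter mRNA in HepG2 cells transiently carrying cis-regulated constructs. 24 h dosing; RNA via oligo(dT) reverse transcription, PCR, HpaI digestion, capillary electrophoresis; fitted relative to DMSO.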

[18] = biological target: Bile acid receptor (Homo sapiens) (UniProt Q96RI1); assay: ATG_IR1_CIS: Attagene CIS-FACTORIAL HepG2 Assay for human Nuclear Receptor Subfamily 1 Group H Member 4 (NR1H4), IR1 submotif (AID 2282946); details: IR1 reporter transcription, actives raise or lower the signal
In short: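 Readout: reporter transcript levels by RT-PCR with fluorescent capillary electrophoresis, from HepG2 cells transiently transfected with multiplexed cis-regulated reporters and dosed 24 h. Gain- or loss-of-signal fitted versus DMSO negative control.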

[19] = biological target: Transcription factor E2F1 (Homo sapiens) (UniProt Q01094); assay: ATG_E2F_CIS: Attagene CIS-FACTORIAL HepG2 Assay for human E2F Transcription Factor 1 (AID 2282935); details: HepG2 Attagene cis-reporter, E2F reporter RNA transcripts; actives raise or lower the signal
In short: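 First, HepG2 cells were transfected with reporter transcription units. Next, they were dosed for 24 h. Then RNA was isolated, converted to cDNA, PCR-amplified, FAM-labeled, HpaI-digested and analyzed by capillary electrophoresis.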

[20] = ATG_GLI_CIS: Attagene CIS-FACTORIAL HepG2 Assay for human Zinc Finger Protein GLI1 (AID 2282945); details: HepG2, Attagene cis-factorial reporter mRNA, GLI element; actives raise or lower the signal
In short: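 HepG2 cells transiently transfected with cis-promoter multiplexed reporter units report endogenous transcription factor activity. After 24 h chemical exposure, reporter mRNA was quantified by RT-PCR, 6-FAM labelling, HpaI digestion and capillary electrophoresis, with bidirectional fitting against DMSO.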

Measured: outcome

Retinoic acid receptor alpha (Homo sapiens), sequence (P10276 whole entry, looked up): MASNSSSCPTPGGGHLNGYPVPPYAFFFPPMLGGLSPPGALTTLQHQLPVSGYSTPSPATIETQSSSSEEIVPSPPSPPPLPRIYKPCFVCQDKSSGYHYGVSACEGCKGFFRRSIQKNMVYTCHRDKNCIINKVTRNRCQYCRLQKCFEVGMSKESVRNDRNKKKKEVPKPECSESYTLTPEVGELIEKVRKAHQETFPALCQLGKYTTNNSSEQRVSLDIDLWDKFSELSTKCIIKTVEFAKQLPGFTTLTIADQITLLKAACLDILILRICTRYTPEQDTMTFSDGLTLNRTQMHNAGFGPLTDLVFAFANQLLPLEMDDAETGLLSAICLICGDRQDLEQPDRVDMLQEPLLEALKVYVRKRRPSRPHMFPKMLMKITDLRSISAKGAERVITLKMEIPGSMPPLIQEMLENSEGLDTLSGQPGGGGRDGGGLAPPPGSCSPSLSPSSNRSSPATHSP
Transcription factor E2F1 (Homo sapiens), sequence (Q01094 whole entry, looked up): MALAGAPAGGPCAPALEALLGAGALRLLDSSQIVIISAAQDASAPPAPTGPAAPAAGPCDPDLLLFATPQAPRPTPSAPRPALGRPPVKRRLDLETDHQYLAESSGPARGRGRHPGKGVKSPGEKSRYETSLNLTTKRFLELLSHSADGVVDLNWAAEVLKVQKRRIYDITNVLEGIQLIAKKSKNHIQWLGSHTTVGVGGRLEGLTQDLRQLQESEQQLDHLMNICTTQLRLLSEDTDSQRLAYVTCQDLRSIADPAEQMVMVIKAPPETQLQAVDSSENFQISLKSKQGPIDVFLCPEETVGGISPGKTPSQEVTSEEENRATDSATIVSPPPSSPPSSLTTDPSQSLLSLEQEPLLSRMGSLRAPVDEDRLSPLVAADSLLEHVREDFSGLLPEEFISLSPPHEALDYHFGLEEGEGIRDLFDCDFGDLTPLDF
Aryl hydrocarbon receptor (Homo sapiens), sequence (P35869 whole entry, looked up): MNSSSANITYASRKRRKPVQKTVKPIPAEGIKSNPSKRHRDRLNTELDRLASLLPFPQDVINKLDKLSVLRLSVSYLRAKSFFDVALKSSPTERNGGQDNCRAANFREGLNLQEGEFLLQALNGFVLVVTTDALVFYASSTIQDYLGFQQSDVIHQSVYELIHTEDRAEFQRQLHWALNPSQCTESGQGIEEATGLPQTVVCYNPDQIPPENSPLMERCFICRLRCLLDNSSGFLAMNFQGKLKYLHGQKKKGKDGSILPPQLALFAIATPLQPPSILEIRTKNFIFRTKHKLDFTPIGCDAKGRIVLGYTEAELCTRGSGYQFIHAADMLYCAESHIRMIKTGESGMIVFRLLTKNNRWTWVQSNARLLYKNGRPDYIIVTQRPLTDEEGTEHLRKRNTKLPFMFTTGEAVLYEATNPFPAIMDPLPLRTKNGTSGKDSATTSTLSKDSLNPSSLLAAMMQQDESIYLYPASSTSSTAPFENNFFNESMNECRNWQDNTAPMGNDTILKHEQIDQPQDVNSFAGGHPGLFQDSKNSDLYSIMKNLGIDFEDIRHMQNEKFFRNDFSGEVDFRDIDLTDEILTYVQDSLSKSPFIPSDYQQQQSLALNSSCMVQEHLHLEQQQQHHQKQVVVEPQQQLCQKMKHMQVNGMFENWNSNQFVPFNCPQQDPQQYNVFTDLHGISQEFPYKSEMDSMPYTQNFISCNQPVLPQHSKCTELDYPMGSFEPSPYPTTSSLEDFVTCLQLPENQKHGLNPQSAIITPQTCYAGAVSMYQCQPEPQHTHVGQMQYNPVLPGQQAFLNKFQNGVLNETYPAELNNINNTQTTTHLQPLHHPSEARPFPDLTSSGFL
Bile acid receptor (Homo sapiens), sequence (Q96RI1 whole entry, looked up): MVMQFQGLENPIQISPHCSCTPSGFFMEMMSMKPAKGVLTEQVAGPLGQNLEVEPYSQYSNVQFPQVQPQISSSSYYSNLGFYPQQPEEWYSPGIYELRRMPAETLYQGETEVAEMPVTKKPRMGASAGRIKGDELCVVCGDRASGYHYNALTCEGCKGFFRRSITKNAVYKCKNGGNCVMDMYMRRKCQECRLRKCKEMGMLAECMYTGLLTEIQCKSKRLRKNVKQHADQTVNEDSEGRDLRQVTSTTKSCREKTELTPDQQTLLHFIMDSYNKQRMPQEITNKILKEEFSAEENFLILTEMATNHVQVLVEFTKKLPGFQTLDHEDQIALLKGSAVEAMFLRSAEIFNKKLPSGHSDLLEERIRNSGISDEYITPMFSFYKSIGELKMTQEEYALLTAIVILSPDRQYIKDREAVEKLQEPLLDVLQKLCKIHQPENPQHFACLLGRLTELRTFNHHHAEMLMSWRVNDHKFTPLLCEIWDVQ
CCAAT/enhancer-binding protein beta (Homo sapiens), sequence (P17676 whole entry, looked up, the tested form may be a part): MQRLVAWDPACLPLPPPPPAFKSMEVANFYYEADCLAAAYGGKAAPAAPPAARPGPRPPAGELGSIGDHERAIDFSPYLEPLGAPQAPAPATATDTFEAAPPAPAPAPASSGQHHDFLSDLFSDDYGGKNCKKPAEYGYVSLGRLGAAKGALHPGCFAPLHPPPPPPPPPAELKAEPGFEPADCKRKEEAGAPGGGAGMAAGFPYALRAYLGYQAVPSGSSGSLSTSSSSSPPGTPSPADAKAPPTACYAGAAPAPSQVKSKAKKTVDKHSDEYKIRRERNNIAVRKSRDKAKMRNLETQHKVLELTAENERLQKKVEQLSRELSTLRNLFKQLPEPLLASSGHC
Hepatocyte nuclear factor 3-beta (Homo sapiens), sequence (Q9Y261 whole entry, looked up): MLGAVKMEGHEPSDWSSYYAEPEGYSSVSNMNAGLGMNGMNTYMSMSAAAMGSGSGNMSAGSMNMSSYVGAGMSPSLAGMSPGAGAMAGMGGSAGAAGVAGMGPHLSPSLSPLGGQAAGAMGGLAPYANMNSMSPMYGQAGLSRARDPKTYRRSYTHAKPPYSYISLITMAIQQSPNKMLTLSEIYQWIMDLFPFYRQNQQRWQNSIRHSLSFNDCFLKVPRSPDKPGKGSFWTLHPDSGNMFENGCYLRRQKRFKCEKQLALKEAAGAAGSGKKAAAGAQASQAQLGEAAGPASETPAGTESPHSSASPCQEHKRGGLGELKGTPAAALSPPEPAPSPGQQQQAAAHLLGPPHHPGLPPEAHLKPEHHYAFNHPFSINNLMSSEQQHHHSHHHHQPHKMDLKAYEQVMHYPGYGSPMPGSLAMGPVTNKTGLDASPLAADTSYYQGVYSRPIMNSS

FC(F)(F)N1C(F)(F)C(F)(F)OC(F)(F)C1(F)F
not listed: [19] | [20]
inactive: all other assays above

c1ccc2c(c1)CCC2
not listed: [12]
inactive: all other assays above

O=C(O)c1cccc(C(=O)O)n1
not listed: [8]
inactive: all other assays above

Brc1cc(Br)c(Oc2c(Br)cc(Br)c(Br)c2Br)cc1Br
not listed: [19]
inactive: all other assays above

CCOC(=O)CN[C@@H](C(=O)N1CC[C@H]1C(=O)NCc1ccc(/C(N)=N/O)cc1)C1CCCCC1
not listed: [10] | [17] | [19]
inactive: all other assays above

CC(C)(c1ccc(Oc2ccc(N)cc2)cc1)c1ccc(Oc2ccc(N)cc2)cc1
not listed: [10] | [14] | [17] | [20]
inactive: all other assays above

O=C(F)C(F)(F)C(F)(F)C(F)(F)C(=O)F
not listed: [12] | [19]
inactive: all other assays above
